Source: PubChem
Sfp inh: inhibitors of Bacillus subtilis Sfp phosphopantetheinyl transferase. AID 1490. 3.5% of 310,000 active. Q9F4F7. Potency, µM, usual class: inhibitors. Biochemical Sfp PPTase activity, qHTS;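 also: the enzyme is Sfp with the accession as filed and its product quenches rhodamine fluorescence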
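Compounds were incubated with enzyme (final 15 nM) for 15 min at room temperature before substrate addition started the reaction. Fluorescence at 525 nm excitation, 598 nm emission was recorded immediately and after 30 minutes.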
BAZ2B inh: inhibitors of human BAZ2B bromodomain; Q9UIF8; AlphaScreen BAZ2B-H3K14Ac peptide displacement; Potency, µM (highest dose often 114 µM), usual class: inhibitors; 4.4% of 360,000 active; also: nearly all actives have a fitted effect of over 60% in size
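AlphaScreen displacement of biotin-H3(5-23)K14Ac peptide (50 nM final) from BAZ2B (50 nM final) in PBS pH 7.4, 0.01% Tween-20; complex preformed 30 min RT, then compounds (top 110 uM) 30 min RT, beads 20 min dark.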
HP1b binding inh: blocks HP1-beta chromodomain binding to methylated histone tails; P83916; AlphaScreen HP1-beta / biotin-H3K9me3 peptide binding; Potency, µM (top dose mostly 114 µM), usual class: inhibitors; 0.56% of 390,000 active; AID 540317; also: nearly all actives have a fitted effect of over 70% in size
Target sequence (P83916 whole entry, looked up): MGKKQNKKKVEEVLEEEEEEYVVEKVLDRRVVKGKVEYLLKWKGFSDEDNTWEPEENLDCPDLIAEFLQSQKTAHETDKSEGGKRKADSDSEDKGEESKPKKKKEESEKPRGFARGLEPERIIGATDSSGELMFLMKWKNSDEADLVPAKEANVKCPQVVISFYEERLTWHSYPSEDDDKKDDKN
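AlphaScreen: HP1-beta (50 nM) preformed 30 min with biotin-H3(1-18)K9me3 peptide (50 nM) in PBS pH 7.4, 0.01% Tween-20. Compound added for 30 min at RT, then streptavidin donor/nickel chelate acceptor beads (10 ug/mL) for 30 min.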
G9a inh: blocks human histone lysine methyltransferase G9a; G9a H3K9 monomethylation, AlphaScreen, 2 h; 8.8% of 350,000 active; AID 504332; Q96KQ7; Potency, µM (highest dose often 102 µM), most hits filed as inhibitors; also: nearly all actives have a fitted effect of over 75% in size
Target sequence (Q96KQ7 913-1193 limits assumed): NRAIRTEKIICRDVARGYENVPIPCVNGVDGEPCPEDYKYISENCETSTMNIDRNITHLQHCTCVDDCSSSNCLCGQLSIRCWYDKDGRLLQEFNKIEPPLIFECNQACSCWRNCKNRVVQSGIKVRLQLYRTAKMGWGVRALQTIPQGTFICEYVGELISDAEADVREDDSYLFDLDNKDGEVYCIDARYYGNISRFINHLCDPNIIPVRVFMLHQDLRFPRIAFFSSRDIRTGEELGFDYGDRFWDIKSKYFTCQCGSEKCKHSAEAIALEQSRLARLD
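Signal arises when biotinylated H3K9 peptide, once monomethylated, bridges streptavidin donor and antibody-captured acceptor beads. Enzyme at 20 nM was preincubated 15 min with test compounds; peptide 500 nM and SAM 20 uM then reacted for 2 h.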
JMJD2A Tudor: blocks the human JMJD2A Tudor domain; AlphaScreen JMJD2A-Tudor / H3K4me3 peptide binding; Potency, µM (highest dose often 114 µM), most hits filed as inhibitors; 4.4% of 390,000 active; AID 504339; also: nearly all actives have a fitted effect of over 50% in size
A number is an active result; ! = not confirmed by another sample; [ ] = remark or other dose. Hits are enriched below; roughly 12% of the tested compounds scored in any of these assays. Calls follow the shape of the dose curve; as a rule, active = well fitted curve in the direction sought with a large enough effect; inconclusive = small, poorly fitted or top-dose-only effect, or another doubt; inactive = no such curve, though single readings can be large; an effect the other way counts as inactive or inconclusive.

How did S=C(NCCc1ccccc1)Nc1ccc(Nc2ccccc2)cc1 do in these assays?
Sfp inh: inactive; BAZ2B inh: 8.91µM; HP1b binding inh: 11.2µM; JMJD2A Tudor: 17.8µM

Results for CC(C)CC(=O)Nc1nc(=S)ss1 ?
Sfp inh: 16µM; BAZ2B inh: inactive; HP1b binding inh: inconclusive; G9a inh: 1.6µM; JMJD2A Tudor: inconclusive

How did COc1ccc(C(c2c(O)ccc3ccccc23)N2CCOCC2)c(OC)c1 (stereo not given) do in these assays?
Sfp inh: inactive; BAZ2B inh: inactive; HP1b binding inh: inactive; G9a inh: 32µM; JMJD2A Tudor: 89µM

What do the screens show for `Cc1ccc(/C=N/NC(=O)c2ccc(OC3CCCC3)cc2)o1`?
Sfp inh: inactive; BAZ2B inh: inactive; HP1b binding inh: inactive; JMJD2A Tudor: inactive

What do the screens show for `COc1ccc(-c2nc3sc(CCNC(=O)Cc4ccccc4)c(C)n3n2)cc1`?
BAZ2B inh: inactive; HP1b binding inh: inactive; G9a inh: 3.5µM; JMJD2A Tudor: inactive

What do the screens show for `O=C(COC(=O)c1cccc(Cl)c1)NC1CCS(=O)(=O)C1` (stereo not given)?
BAZ2B inh: inactive; HP1b binding inh: inactive; G9a inh: inactive[2.33 µM]; JMJD2A Tudor: inactive

What do the screens show for `O=C1NC(=O)C(c2ccccc2[N+](=O)[O-])=C1Nc1ccc(O)c(Cl)c1`?
Sfp inh: 56µM!; BAZ2B inh: 50µM; HP1b binding inh: inactive; G9a inh: 1.5µM; JMJD2A Tudor: inconclusive

Results for COC(=O)c1ccccc1NC(=O)c1noc2c1CCCC2 ?
Sfp inh: inactive; BAZ2B inh: inactive; HP1b binding inh: inactive; G9a inh: inactive[12.7 µM]; JMJD2A Tudor: inactive

How did Cc1ccc(S(=O)(=O)N2CCOCC2)cc1NC(=O)CSc1nc(N)cc(=O)[nH]1 do in these assays?
Sfp inh: 71µM; BAZ2B inh: inactive; HP1b binding inh: inactive; JMJD2A Tudor: inactive

Results for Fc1ccccc1C1c2[nH]c3ccccc3c2CCN1CCCn1cccn1 (stereo not given) ?
Sfp inh: inactive; BAZ2B inh: inactive; HP1b binding inh: inactive; G9a inh: 39.8µM; JMJD2A Tudor: inconclusive

How did COc1cc(/C=N/Nc2ccccc2C(F)(F)F)ccc1O do in these assays?
Sfp inh: inactive; BAZ2B inh: inactive; HP1b binding inh: inconclusive; JMJD2A Tudor: 56µM

How did COc1ccc(S(=O)(=O)N2CC(O)CC2C(=O)Nc2cccnc2)cc1 (stereo not given) do in these assays?
Sfp inh: inactive; BAZ2B inh: inactive; HP1b binding inh: inactive; JMJD2A Tudor: inactive

How did ON(CCc1ccccn1)CCc1ccccn1 do in these assays?
HP1b binding inh: inactive; JMJD2A Tudor: 14µM

Results for COc1cc2nc(N(CCCN(C)C)C(=O)c3ccc(S(=O)(=O)N4CCc5ccccc54)cc3)sc2cc1OC ?
BAZ2B inh: inconclusive; HP1b binding inh: inconclusive; G9a inh: 11µM; JMJD2A Tudor: 50µM

What do the screens show for `CC(Sc1ccc2c(c1)OCCO2)C(=O)Nc1ccc(N2CCOCC2)cc1` (stereo not given)?
Sfp inh: inactive; BAZ2B inh: inactive; HP1b binding inh: inactive; G9a inh: 50µM; JMJD2A Tudor: inactive

Results for CCc1nn2c(=O)cc(N3CCN(c4cc(C)nc5ccccc45)CC3)nc2s1 ?
Sfp inh: inactive; BAZ2B inh: inactive; G9a inh: inactive

Results for O=C(NC(NC(=S)Nc1ccccc1C(=O)O)C(Cl)(Cl)Cl)c1ccccc1 (stereo not given) ?
Sfp inh: 35.5µM; BAZ2B inh: inconclusive; HP1b binding inh: inconclusive; G9a inh: 25.1µM; JMJD2A Tudor: 50.1µM

What do the screens show for `NS(=O)(=O)c1ccc(NC(=S)NC2CCCCC2)cc1`?
Sfp inh: 7.94µM; BAZ2B inh: inactive; HP1b binding inh: inactive; G9a inh: 25.1µM; JMJD2A Tudor: inactive

Results for Cc1nn(C(=O)c2ccc(Br)cc2)c(C)c1Sc1ccccc1 ?
BAZ2B inh: inactive; HP1b binding inh: inactive; G9a inh: inactive; JMJD2A Tudor: inactive

Results for COC1=C(Br)C(=O)c2ncccc2C1=O ?
HP1b binding inh: 10µM; JMJD2A Tudor: 6.3µM
